A short description of assay [1]: qHTS assay to identify small molecule antagonists of the estrogen related receptor (ERR) signaling pathway from Tox21 library - cell viability counter screen (AID 1224834). Further: nearly all actives have a fitted effect of over 30% in size. Further: potency means the concentration at half of the fitted maximal effect. Summed up:
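ERR cells, 2,000/well; 6 h settle at 37 C/5% CO2; pin-tool compound transfer in DMSO; 17.5 h at 37 C; CellTiter-Fluor, 30 min; fluorescence intensity.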
(Quantitative high-throughput screening tests each substance at several concentrations.)

Assay [2] deals with Luciferin 4-monooxygenase (Photinus pyralis) (UniProt P08659). The assay is described as follows: qHTS assay to identify small molecule inhibitors of firefly luciferase (AID 1224835). Further: nearly all actives have a fitted effect of over 25% in size. Further: potency means the concentration at half of the fitted maximal effect. The method in brief: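 Quantitative HTS format; KM concentrations of both substrates. Purified P. pyralis FLuc activity quantified from luminescence images.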
Luciferin 4-monooxygenase (Photinus pyralis), sequence (P08659 whole entry, looked up): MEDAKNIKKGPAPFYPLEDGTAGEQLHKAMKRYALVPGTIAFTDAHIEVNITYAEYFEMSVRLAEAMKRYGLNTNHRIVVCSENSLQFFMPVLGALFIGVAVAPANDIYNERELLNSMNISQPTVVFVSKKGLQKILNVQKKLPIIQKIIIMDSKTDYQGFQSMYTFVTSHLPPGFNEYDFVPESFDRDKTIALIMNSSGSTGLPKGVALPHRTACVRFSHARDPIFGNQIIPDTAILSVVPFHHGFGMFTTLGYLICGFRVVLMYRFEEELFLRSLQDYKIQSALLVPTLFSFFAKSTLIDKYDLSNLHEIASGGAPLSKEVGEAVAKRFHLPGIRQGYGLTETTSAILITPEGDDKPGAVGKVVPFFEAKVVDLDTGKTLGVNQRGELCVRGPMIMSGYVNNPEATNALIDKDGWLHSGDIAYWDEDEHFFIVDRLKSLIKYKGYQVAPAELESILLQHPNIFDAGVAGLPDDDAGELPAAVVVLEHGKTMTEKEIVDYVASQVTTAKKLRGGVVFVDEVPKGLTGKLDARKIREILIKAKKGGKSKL
The target in assay [3] is Nuclear receptor subfamily 1 group I member 3 (Homo sapiens) (UniProt Q14994). The assay is described as follows: qHTS assay to identify small molecule antagonists of the constitutive androstane receptor (CAR) signaling pathway (AID 1224838).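 Further: HepG2 cells stably expressing hCAR with CYP2B6 luciferase reporter stimulated by CITCO; nearly all actives have a fitted effect of over 40% in size.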 The method in brief:
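Antagonist mode used CITCO at a final 50 nM to activate CAR in human hepatoma HepG2 cells carrying stable hCAR and a 2.2 kb CYP2B6 promoter-luciferase construct. Compounds were tested at 15 concentrations over 24 h, with luminescence as the end point.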

For assay [4] the target is unchanged. The assay is described as follows: qHTS assay to identify small molecule agonists of the constitutive androstane receptor (CAR) signaling pathway (AID 1224839). Further: nearly all actives have a fitted effect of over 15% in size. The method in brief:
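In this screen, CAR-driven CYP2B6 promoter activity is measured by luminescence in HepG2-CYP2B6-hCAR cells after 24 h with test compounds and 0.75 uM PK11195 (final concentration).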

A short description of assay [5]: qHTS assay to identify small molecule antagonists of the estrogen related receptor signaling pathway with the pleiotropic PPARgamma coactivator (PGC) from Tox21 10K library - cell viability counter screen (AID 1224840; active means well fitted cell-killing curve with a large enough effect in the repeat runs, not every such curve was filed as active; further: nearly all actives have a fitted effect of over 40% in size; further: potency means the concentration at half of the fitted maximal effect). The method in brief:
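Multiplexed viability counter screen in the PGC/ERR cell line: cells treated with DMSO-dissolved compounds for 17.5 hours at 37 C, then viability measured as CellTiter-Fluor fluorescence.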

Assay [6] concerns the target Thyrotropin receptor (Homo sapiens) (UniProt P16473). The assay is described as follows: qHTS assay to identify small molecule agonists of the thyroid stimulating hormone receptor (TSHR) signaling pathway (AID 1224843; calls by dose curve; further: nearly all actives have a fitted effect of over 45% in size; further: potency means the concentration at half of the fitted maximal effect). The method in brief: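 Using 15 concentrations per compound in triplicate, cAMP production was monitored in TSHR-HEK293 cells after 30 min compound incubation at RT; HTRF reagents followed, with fluorescence intensity recorded after 1 h.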

Assay [7] in a line: qHTS assay to identify small molecule agonists of the hypoxia (HIF-1) signaling pathway - cell viability counter screen (AID 1224844; calls by dose curve; further: nearly all actives have a fitted effect of over 50% in size). The method in brief: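 Cytotoxicity was measured in parallel with the HRE-driven beta-lactamase readout: after 17 hrs of compound exposure at 37C, HRE-bla ME-180 cells received CellTiter-Glo and luminescence was recorded 30 min later.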
Assay [8] in a line: qHTS assay to identify small molecule agonists of H2AX (AID 1224845; active means well fitted activation curve with a large enough effect in the signal ratio in the repeat runs, not every such curve was filed as active; the % refers to the signal ratio). Summed up: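 Wild-type CHO-K1 cells plated overnight, then exposed 3 hr at 37C to compounds at 15 concentrations (0.76% DMSO). Lysed, then HTRF anti-pH2AX(S139)-cryptate/anti-H2AX-d2 detection after 24 hr at room temperature; emissions 665 and 620 nm.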
The nature of assay [9]: qHTS assay to identify small molecule agonists of the hypoxia (HIF-1) signaling pathway (AID 1224846; active means well fitted activation curve with a large enough effect in the signal ratio in the repeat runs, not every such curve was filed as active; the % refers to the signal ratio). The method in brief: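 Compounds from the Tox21 10K library, dissolved in DMSO, are tested for induction of a hypoxia response element–controlled beta-lactamase reporter in ME-180 cells. Exposure lasts 17 hrs at 37C after a 5 hr settling period, followed by CCF4-AM FRET substrate.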

A short description of assay [10]: qHTS assay to identify small molecule agonists of H2AX - cell viability counter screen (AID 1224847; calls by dose curve; further: nearly all actives have a fitted effect of over 30% in size; further: potency means the concentration at half of the fitted maximal effect). Summed up:
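Read-out: CellTiter-Glo luminescence, 30 min RT. Cells: wild-type CHO-K1, 1000/well, 10% FBS, plated overnight at 37C. Treatment: 15 concentrations, 3 hr, 37C, 0.76% DMSO.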

Assay [11] can be described thus: qHTS RealTime-Glo MT Cell Viability Assay in HepG2 cells - 24 hour (AID 1224867). Further: nearly all actives have a fitted effect of over 50% in size. Further: potency means the concentration at half of the fitted maximal effect. The method in brief:
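Luminescence read-out: viable HepG2 cells reduce a prosubstrate to a NanoLuc substrate, giving a signal proportional to live cell number. Reads taken at 0, 8, 16, 24, 32 and 40 h of compound exposure at 37 C.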

The nature of assay [12]: qHTS RealTime-Glo MT Cell Viability Assay in HEK293 cells - 32 hour (AID 1224868). Further: nearly all actives have a fitted effect of over 50% in size. Further: potency means the concentration at half of the fitted maximal effect. Summed up: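 Nonlytic real-time viability readout: viable cells convert prosubstrate to NanoLuc substrate, giving luminescence proportional to live cell number. HEK293, 600 cells/well, compound added after 5 h, continuous culture at 37 C.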
Assay [13] in a line: A CellTox Green Cytotoxicity Assay to monitor cytotoxicity in HEK293 cells - 0 hour (AID 1224869). Further: nearly all actives have a fitted effect of over 50% in size. Summed up:
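Cells (HEK293, 600/well) and dye reagent are dispensed together. After 5 h at 37 C, 23 nL compound is pinned in. Plates stay at 37 C for 40 h with fluorescence read at 0h, 8h, 16h, 24h, 32h and 40h.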

Assay [14] is described as follows: qHTS assay to identify small molecule antagonists of the constitutive androstane receptor (CAR) signaling pathway - cell viability counter screen (AID 1224837). Further: nearly all actives have a fitted effect of over 45% in size. The method in brief:
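Viability was measured with CellTiter-Fluor in a HepG2 line carrying stably transfected hCAR and a CYP2B6-2.2kb construct. Cells were exposed for 23 hr at 37 C to 15 compound concentrations with 50 nM CITCO as agonist.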

Assay [15] can be described thus: qHTS assay to identify small molecule agonists of the constitutive androstane receptor (CAR) signaling pathway - cell viability counter screen (AID 1224836). Further: nearly all actives have a fitted effect of over 45% in size. Summed up:
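Compound titrations (15 concentrations) went onto HepG2-CYP2B6-hCAR cells 4 h after seeding, alongside PK11195 at a final 0.75 uM; a 23 h, 37 C/5% CO2 incubation preceded CellTiter-Fluor viability measurement.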

A short description of assay [16]: qHTS assay to identify small molecule antagonists of the estrogen related receptor signaling pathway with the pleiotropic PPARgamma coactivator (PGC) from Tox21 10K library (AID 1224841; call rule not given here). Summed up: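 Steps: plate 2,000 PGC/ERR cells per well; incubate 6 h at 37 C with 5% CO2; transfer compounds from DMSO stocks by pin tool; incubate 18 h at 37 C; add One-Glo; measure luminescence 30 min later.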

A short description of assay [17]: qHTS assay to identify small molecule agonists of the estrogen related receptor signaling pathway with the pleiotropic PPARgamma coactivator (PGC) from Tox21 10K library (AID 1224842). Further: nearly all actives have a fitted effect of over 15% in size. Further: potency means the concentration at half of the fitted maximal effect. Summed up: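 PGC/ERR reporter cells (NTP line) were seeded 2,000 per well, rested 6 h at 37 C/5% CO2, then pin-dosed with compounds in DMSO for 18 h at 37 C; luciferase read by One-Glo luminescence after 30 min at room temperature.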

Assay [18] in a line: qHTS assay to identify small molecule antagonists of the estrogen related receptor (ERR) signaling pathway from Tox21 library (AID 1224848). Further: nearly all actives have a fitted effect of over 50% in size. Summed up:
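Tox21 10K compounds in DMSO tested for ERR pathway antagonism in NTP's ERR cell line; 18 h, 37 C exposure; ONE-Glo luminescence.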

Assay [19] can be described thus: qHTS assay to identify small molecule agonists of the estrogen related receptor (ERR) signaling pathway from Tox21 library (AID 1224849; calls by dose curve; further: nearly all actives have a fitted effect of over 15% in size). Particulars: ERR reporter cell line, ONE-Glo luciferase, 18 h; at 92.4 µM (top of the series). The method in brief: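 Cells carrying the ERR reporter were plated and allowed to settle for 6 h, exposed to library compounds for 18 h at 37 C, then lysed with ONE-Glo and luminescence measured.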

Several values for one entry are separate records, joined by “and”; a condition that tells them apart may be missing. Equal entries are not always repeated. Results filed as inconclusive are left out. More than one record can exist for a structure, and the calls need not agree. Activity calls are given as the source filed them. Unless noted, the call rests on the fitted dose curve; in most records, active means well fitted curve in the direction sought with a large enough effect in the repeat runs; inconclusive means weak or mixed curves; inactive means no such curve, though single readings can be large; an effect the other way counts as inactive or inconclusive.
On the % scale 0 is the no-effect control and ±100 the full control effect.

Thyrotropin receptor (Homo sapiens), sequence (P16473 whole entry, looked up): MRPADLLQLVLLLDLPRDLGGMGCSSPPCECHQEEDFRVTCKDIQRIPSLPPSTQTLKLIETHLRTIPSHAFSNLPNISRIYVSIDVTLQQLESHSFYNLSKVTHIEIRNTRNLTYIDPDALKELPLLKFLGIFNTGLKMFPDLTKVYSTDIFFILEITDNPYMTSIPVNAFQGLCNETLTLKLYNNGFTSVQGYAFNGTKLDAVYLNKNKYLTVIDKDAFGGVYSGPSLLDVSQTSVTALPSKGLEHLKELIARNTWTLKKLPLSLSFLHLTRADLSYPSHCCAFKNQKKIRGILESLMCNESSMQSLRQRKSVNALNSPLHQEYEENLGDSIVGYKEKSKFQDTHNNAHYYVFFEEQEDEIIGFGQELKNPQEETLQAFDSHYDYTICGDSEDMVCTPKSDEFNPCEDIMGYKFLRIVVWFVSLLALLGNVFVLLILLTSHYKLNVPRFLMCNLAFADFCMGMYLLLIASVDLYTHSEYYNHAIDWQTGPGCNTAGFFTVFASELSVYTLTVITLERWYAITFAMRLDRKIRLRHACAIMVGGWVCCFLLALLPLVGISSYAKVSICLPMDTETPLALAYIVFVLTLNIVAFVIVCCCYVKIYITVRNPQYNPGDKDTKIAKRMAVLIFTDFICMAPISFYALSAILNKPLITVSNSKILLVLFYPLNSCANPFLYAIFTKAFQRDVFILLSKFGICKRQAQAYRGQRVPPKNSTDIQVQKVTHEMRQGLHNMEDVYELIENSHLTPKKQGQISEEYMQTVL
Nuclear receptor subfamily 1 group I member 3 (Homo sapiens), sequence (Q14994 whole entry, looked up): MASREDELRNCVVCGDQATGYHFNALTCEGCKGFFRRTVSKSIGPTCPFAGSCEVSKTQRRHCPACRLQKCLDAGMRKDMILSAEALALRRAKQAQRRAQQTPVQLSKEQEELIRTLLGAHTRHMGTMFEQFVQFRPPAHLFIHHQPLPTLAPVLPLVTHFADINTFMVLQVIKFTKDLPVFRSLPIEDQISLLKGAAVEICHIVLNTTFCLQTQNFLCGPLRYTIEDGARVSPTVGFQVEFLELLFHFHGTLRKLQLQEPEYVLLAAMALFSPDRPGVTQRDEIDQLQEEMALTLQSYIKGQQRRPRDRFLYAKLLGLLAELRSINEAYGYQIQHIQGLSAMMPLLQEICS

As to `CCCCCCCCCCCCN`, the Potency entry in [1] is “inactive and 7.7 µM (active)”; in [5] it was “inactive and 12.2 µM (active)”; in [10], “inactive and 20.1 µM (active)”; in assay [11], “inactive and 24.5 µM (active)”; in [12] it was “inactive and 43.6 µM (active)”. Moreover, the Potency entry in assay [2], in assay [3], in assay [4], in assay [6], in assay [7] and in assay [8] was “inactive” each time. The Potency entry in assay [13] was “inactive”. In addition, in [9], the call was inactive.
Regarding `O=C1N=C(O)CN1/N=C/c1ccc(-c2ccc([N+](=O)[O-])cc2)o1`, the Potency in [1] is 43.3 µM (active) and 26.6 µM (active); in assay [5], 48.6 µM (active) and inactive. The Potency result in [14], in assay [4], in assay [6], in assay [7], in assay [8] and in assay [11] was “inactive” throughout. Also, the Potency entry in assay [12] and in assay [13] was “inactive” throughout.
Take `CC(C)(C)C1CCC(O)CC1` (stereo unspecified): the Potency result in assay [1], in assay [15], in assay [14], in assay [3], in assay [4] and in assay [5] was “inactive” throughout. The Potency entry in assay [6], in [7], in assay [8], in [10], in [11] and in [12] was “inactive” each time. In addition, the Potency entry in assay [13] is “inactive”. In addition, the result in assay [9] was inactive.
As to `O=[N+]([O-])c1cccc(Cl)c1`, the Potency result in [1], in assay [2], in [15], in assay [14], in assay [5] and in assay [16] was “inactive” throughout. Moreover, the Potency result in [17], in [7], in assay [8], in [18], in assay [11] and in assay [12] was “inactive” in each case. For the same molecule, the Potency entry in [13] is “inactive”. Besides, the Potency in [6] was 6.74 µM (active) and inactive. Further, the result in [9] was inactive. For the same molecule, the activity change, positive = activation in [19] is 8.37% (inactive) and -4.75% (inactive).
Take `O=S(=O)(O)c1cc(S(=O)(=O)O)c2c(N=Nc3ccccc3)c(O)ccc2c1`: the Potency in assay [1] is 54.7 µM (active) and 34.4 µM (active). Besides, the Potency result in [2], in assay [4], in assay [6], in [7], in assay [11] and in assay [12] was “inactive” each time. In addition, the Potency entry in [13] was “inactive”. For the same molecule, in [9], the molecule was called inactive.
For the molecule `CC(C)NCC(O)COc1cccc2ccccc12` (stereo unspecified), the Potency result in assay [1], in assay [14], in assay [4], in assay [5], in assay [7] and in assay [8] was “inactive” in each case. In addition, the Potency result in assay [11] and in [13] was “inactive” in each case.
As for `COC(=O)c1ccccc1O`, the Potency result in [1], in assay [15], in [14], in [5], in [16] and in assay [6] was “inactive” in each case. Further, the Potency entry in assay [7], in [8], in [18], in assay [11] and in assay [13] was “inactive” each time. Moreover, the Potency is 63.5 µM (active) and inactive in [2]; 21.7 µM (active) and inactive in [17]. Also, the outcome in assay [9] was inactive. In addition, the activity change, positive = activation in [19] is 19.3% (active) and 7.16% (inactive).
In the case of `O=[N+]([O-])C(CO)(CO)CO`, the Potency entry in assay [1], in assay [2], in [15], in [14], in [5] and in assay [16] was “inactive” each time. The Potency entry in assay [17], in assay [6], in assay [7], in [8], in assay [10] and in assay [18] was “inactive” each time. Moreover, the Potency result in assay [11] and in assay [13] was “inactive” in each case. Also, in [9], the outcome was inactive. Further, the activity change, positive = activation in assay [19] is 10.1% (inactive) and 10.2% (inactive).

The values above are taken from PubChem BioAssay (Tox21).
